JMJD2A Tudor: JMJD2A Tudor domain (human) inhibition; O75164; AlphaScreen JMJD2A-Tudor / H3K4me3 peptide binding; Potency, µM (titrated, usually from 114 µM), inactives show top-dose activity change, negative = inhibition, hits mostly inhibitors; 4.4% of 390,000 active; note: % is set by controls: 0 for no effect and ±100 for the full control effect; nearly all actives have a fitted effect of over 50% in size
HP1b chromo inh: HP1-beta chromodomain-methylated histone interaction inhibition | AlphaScreen HP1-beta / biotin-H3K9me3 peptide binding | 0.56% of 390,000 active | Potency, µM (titrated, usually from 114 µM), for inactives: top-dose activity change, negative = inhibition, most hits filed as inhibitors; note: nearly all actives have a fitted effect of over 70% in size
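HP1-beta protein (50 nM final) preincubated 30 min at room temperature with biotinylated H3(1-18)K9me3 peptide (50 nM) in PBS pH 7.4, 0.01% Tween-20, then compound added for 30 min. AlphaScreen streptavidin donor/nickel chelate acceptor beads (10 ug/mL final), 30 min dark, luminescence read.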
PLK1 PBD inh: PLK1 (human) polo-box domain binding inhibition | AID 720504 | Plk1 PBD binding of FITC phosphopeptide, fluorescence polarization | 2.8% of 360,000 active | P53350 | Potency, µM, without a hit: max response, negative = inhibition, most hits filed as inhibitors; note: series mostly up to about 57 µM; % is set by controls: 0 for no effect and ±100 for the full control effect; nearly all actives have a fitted effect of over 65% in size
Target sequence (P53350 whole entry, looked up, the tested form may be a part): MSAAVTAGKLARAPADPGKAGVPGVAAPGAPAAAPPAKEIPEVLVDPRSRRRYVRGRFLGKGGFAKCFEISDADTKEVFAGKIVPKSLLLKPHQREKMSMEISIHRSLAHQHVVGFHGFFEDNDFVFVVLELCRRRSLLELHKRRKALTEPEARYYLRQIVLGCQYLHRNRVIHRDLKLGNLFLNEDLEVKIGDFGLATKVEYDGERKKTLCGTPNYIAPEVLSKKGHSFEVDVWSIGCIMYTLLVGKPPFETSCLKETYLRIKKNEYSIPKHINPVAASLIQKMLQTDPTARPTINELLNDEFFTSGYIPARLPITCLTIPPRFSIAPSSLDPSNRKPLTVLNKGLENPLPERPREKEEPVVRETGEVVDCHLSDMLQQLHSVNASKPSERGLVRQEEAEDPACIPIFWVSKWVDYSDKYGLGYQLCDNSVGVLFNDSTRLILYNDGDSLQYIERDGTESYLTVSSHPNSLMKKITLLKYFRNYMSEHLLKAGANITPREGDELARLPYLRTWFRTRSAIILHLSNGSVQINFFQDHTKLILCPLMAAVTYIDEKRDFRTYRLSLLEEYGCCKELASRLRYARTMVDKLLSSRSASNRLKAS
BAZ2B inh: blocks human BAZ2B; 4.4% of 360,000 active; Potency, µM (top dose mostly 114 µM), for the others: top-dose activity change, negative = inhibition, most hits filed as inhibitors; AlphaScreen BAZ2B-H3K14Ac peptide displacement; note: % is set by controls: 0 for no effect and ±100 for the full control effect; nearly all actives have a fitted effect of over 60% in size
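AlphaScreen displacement of biotin-H3(5-23)K14Ac peptide (50 nM final) from BAZ2B (50 nM final) in PBS pH 7.4, 0.01% Tween-20; complex preformed 30 min RT, then compounds (top 110 uM) 30 min RT, beads 20 min dark.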
G9a block: blocks human histone lysine methyltransferase G9a. G9a H3K9 monomethylation, AlphaScreen, 2 h. 8.8% of 350,000 active. Potency, µM (series often up to 102 µM), inactives show at the top dose activity, negative = inhibition, usual class: inhibitors. AID 504332. Q96KQ7; note: % is set by controls: 0 for no effect and ±100 for the full control effect; nearly all actives have a fitted effect of over 75% in size
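Quantitative HTS format: methyltransferase activity on a biotin-tagged H3K9 peptide is measured by AlphaScreen, using a rabbit anti-monomethyl-H3K9 antibody with streptavidin donor and anti-IgG acceptor beads. Final levels are 20 nM enzyme, 500 nM peptide, 20 uM SAM; 2 h RT.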
Sfp PPTase inh: blocks B. subtilis Sfp PPTase activity. Q9F4F7. Biochemical Sfp PPTase activity, qHTS. 3.5% of 310,000 active. Potency, µM, inactives show largest response in the series, negative = inhibition, hits mostly inhibitors;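 note: the enzyme is Sfp with the accession as filed and its product quenches rhodamine fluorescence; 0% = enzyme reaction without inhibitor and -100% = no enzyme wells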
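Step 1, compound plus 15 nM Sfp-PPTase, 15 min, room temperature. Step 2, add rhodamine-CoA (5 uM) and BHQ-2-YbbR (12.5 uM). Step 3, read 525/598 nm fluorescence at 0 and 30 min.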
* = called active by the depositor; ? = inconclusive; . = no result given; [ ] = dose if it differs, or a comment. An excerpt weighted towards active compounds, which were near 12% of everything screened. Calls come from the whole dose curve; as a rule, active = well fitted curve in the direction sought with a large enough effect; inconclusive = small, poorly fitted or top-dose-only effect, or another doubt; inactive = no such curve, though single readings can be large; an effect the other way counts as inactive or inconclusive. Potency is the fitted concentration of half-maximal effect.

SMILES	JMJD2A Tudor	HP1b chromo inh	PLK1 PBD inh	BAZ2B inh	G9a block	Sfp PPTase inh
COCCNC(=O)CSCc1cc(C)cc(C)c1	-9%	2%	-5%	15%	26%	11%
Cc1ccc(Cn2c(CNC(=O)c3ccccc3Br)nc3cccnc32)cc1	-19%	15%[57 µM]	.	-17%	44%[59 µM]	.
C=NC(C(=O)NC1C(=O)N2C1SC(C)(C)C2C(=O)O)c1ccccc1 (stereo not given)	.	.	.	.	2%[2.33 µM]	-10%
NCc1ccccc1Sc1ccccc1CO	.	.	.	.	-28%[12.7 µM]	-16%
O=C(CCCN1C(=O)CSc2ncccc21)N1CCN(Cc2ccccc2)CC1	-6%	71%	-3%	-1%	35µM*	6%
COc1cc(-c2noc(CCC(=O)Nc3cccnc3)n2)cc(OC)c1OC	-11%	23%	0%	11%	35µM*	?
CC(C)n1c(=S)[nH]c2c1c(=O)[nH]c(=O)n2C	2µM*	10µM*	-16%	?	?	10µM*
CCn1c2ccccc2c2cc(NC(=O)c3ccc(=O)oc3)ccc21	-9%	20%	?	?	45µM*	-15%
CN(/C=C1/C(=O)CNC1=O)CCO	-10%[11.4 µM]	-11%	17µM*	16%	?	3%
Cc1ccccc1COc1ccc(/C(O)=C2/C(=O)C(=O)N(CCCn3ccnc3)C2c2ccco2)cc1 (stereo not given)	?	-3%	-17%	-2%	32µM*	?
COc1ccc(Cn2c(=O)[nH]c3cc(C(=O)NCCC(C)C)ccc3c2=O)cc1	9%	26%	.	7%	4%[59 µM]	.
COc1ccc(OC)c(C2N=C(N)Nc3nc4ccccc4n32)c1 (stereo not given)	-12%	21%	.	-15%	1%[59 µM]	.
COc1cccc(NC(=O)C(C)Sc2nnc(C3CC3)n2C2CC2)c1 (stereo not given)	-8%	30%	-3%	11%	-12%[12.7 µM]	.
CC(=O)Nc1ccc(C(=O)/C=C/c2ccco2)cc1	?	-26%	0%	56µM*	10µM*	13µM*
CCOC(=O)CN1c2ccccc2NC(=O)CC1C (stereo not given)	-25%	48%	-16%	0%	45µM*	15%
COc1ccc(N=C2NN=C(c3c(C)[nH]c4ccccc34)CS2)cc1	?	?	-19%	40µM*	8.9µM*	35µM*
CC(=O)C(Sc1ccc2nnc(-c3ccc(F)cc3)n2n1)C(C)=O	?	44%	-8%	?	18µM*	10%
Cc1ccc(-c2c(C(=O)Nc3ccc(F)c(F)c3)oc(=O)c3ccccc23)cc1	-14%	36%	.	-14%	-44%[59 µM]	.
CCCS(=O)(=O)N1CCN(Cc2ccccc2OCC)CC1	2.8µM*	?	-3%	?	?	-25%
Nc1nc(N)c2nc(-c3ccccc3)c(N)nc2n1	-20%	22%	-12%	12%	-4%[59 µM]	4%
COc1cccc2c1C(=O)c1c(O)c3c(c(O)c1C2=O)C[C@@](O)(C(=O)CO)C[C@@H]3O[C@H]1C[C@H](N)[C@H](O)[C@H](C)O1	-13%	16%	?	35µM*	22µM*	?
Cc1cc(C)c(NC(=O)OCCN2CCOCC2)c(C)c1	-28%[11.4 µM]	?	2.7µM*	11%	14%	1%
Cc1sc2ncnc(SCC(=O)NC(C)(C)C)c2c1C	-26%	41%	-18%	-3%	-13%	2%
C=CC(=O)Nc1cccc(N(C)c2ccnc(Nc3ccc(N4CCN(C)CC4)cc3)n2)c1	14µM*	50µM*	-14%	.	.	.
CC(C)Cc1ccc(CN2CCCC(NC(=O)CCN3CCCO3)C2)cc1 (stereo not given)	-25%	11%	-11%	-32%	79µM*	3%

Bioassay records as filed in PubChem.
